Source: PubChem BioAssay AID1645838 (ICCB-Longwood Screening Facility, Harvard Medical School, 2021)
About 100 (5%) of roughly 2,000 compounds were called active. Cut-off read from the data, not from the text of the source: active = z-score above about 2; inactive = the rest. Shown is part of a subset that was picked to be rich in actives.

Assay: supercomplex reporter luminescence per Hoechst cell count – Hoechst nuclei count (AID 1645838);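 note: control cybrid cells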;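 for z-score: higher means more mitochondrial supercomplex formation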
Settings: Cells, luminescence/Hoechst cell count ratio; for z-score: stronger effect = higher value; for cell count: measured here: cell number, Hoechst nuclei count
[1] = library stock concentration (final well concentration not given) 46 uM
[2] = library stock concentration (final well concentration not given) 278 uM
[3] = library stock concentration (final well concentration not given) 1.67 mM
[4] = library stock concentration (final well concentration not given) 10 mM
[5] = library stock concentration (final well concentration not given) 80 uM
[6] = library stock concentration (final well concentration not given) 400 uM
[7] = library stock concentration (final well concentration not given) 2 mM

C=C(C)[C@@H]1CCC(C)=C[C@H]1c1c(O)cc(C)cc1O
z-score: -0.799 (inactive)
cell count: 5690

Nc1nc2c([nH]c(=O)n2[C@@H]2O[C@H](CO)[C@@H](O)[C@H]2O)c(=O)[nH]1
z-score: -0.949 (inactive)
cell count: 5870

NC(=O)c1cccc(-c2cccc(OC(=O)NC3CCCCC3)c2)c1
z-score: -0.595 (inactive)
cell count: 5600

COc1cccc(-c2ccc(NC(=O)C3=C(C(=O)O)CCC3)c(F)c2)c1
z-score [1]: 0.0997 (inactive)
z-score [2]: 0.11 (inactive)
z-score [3]: -0.285 (inactive)
z-score [4]: 7.02 (active)
cell count [1]: 6810
cell count [2]: 6860
cell count [3]: 6660
cell count [4]: 3760

COc1cc(NC(=O)c2ccc(-c3ccc(Cl)cc3)o2)cc(OC)c1
z-score [1]: -0.316 (inactive)
z-score [2]: 0.0249 (inactive)
z-score [3]: -0.417 (inactive)
z-score [4]: -1 (inactive)
cell count [1]: 6650
cell count [2]: 6230
cell count [3]: 6670
cell count [4]: 6710

C[C@@H](O)CCC[C@H](O)/C=C/C1=C(C/C=C\CCCC(=O)O)C(=O)CC1
z-score: -0.229 (inactive)
cell count: 5100

c1ccc(Cc2ccncc2)cc1
z-score [5]: -0.46 (inactive)
z-score [6]: -0.111 (inactive)
z-score [7]: -0.201 (inactive)
z-score [4]: -0.169 (inactive)
cell count [5]: 5970
cell count [6]: 5030
cell count [7]: 5260
cell count [4]: 5220

CC/C=C\C/C=C\C/C=C\CCCCCCCC(=O)O
z-score: -0.381 (inactive)
cell count: 5900

CCCCCCCCCCCC(=O)CC(=O)N[C@H]1CCOC1=O
z-score: -0.866 (inactive)
cell count: 5800

CCCCC[C@H](O)/C=C/[C@H]1CC[C@@H](O)[C@@H]1CCCCCCC(=O)O
z-score: 0.234 (inactive)
cell count: 5240

CC1COCCN1c1cc(C2(S(C)(=O)=O)CC2)nc(-c2cccc3[nH]ccc23)n1 (stereo not given)
outcome (library stock 10 mM): inactive; censored for cell count
z-score [5]: -0.307 (inactive)
z-score [6]: -0.152 (inactive)
z-score [7]: 2.1 (active)
cell count [5]: 5900
cell count [6]: 5550
cell count [7]: 2180

CCCCC[C@H](O)/C=C/[C@H]1[C@H](O)CC(=O)[C@@H]1CC(=O)CCCCC(=O)O
z-score: 0.036 (inactive)
cell count: 5230

CN(C)C1CCc2[nH]c3ccc(NC(=O)c4ccc(F)cc4)cc3c2C1 (stereo not given)
z-score [1]: -0.478 (inactive)
z-score [2]: -0.381 (inactive)
z-score [3]: -0.318 (inactive)
z-score [4]: -0.368 (inactive)
cell count [1]: 6480
cell count [2]: 6070
cell count [3]: 6670
cell count [4]: 6110

CCCCC[C@H](O)/C=C/[C@H]1C2COC(C2)[C@@H]1C/C=C/CCCC(=O)O (stereo not given in full)
z-score: -0.6 (inactive)
cell count: 5320

Cc1cc(Nc2cc(N3CCN(C)CC3)nc(Sc3ccc(NC(=O)C4CC4)cc3)n2)n[nH]1
outcome (library stock 80 µM): inactive; censored for cell count
outcome (library stock 400 µM): inactive; censored for cell count
outcome (library stock 2 mM): inactive; censored for cell count
outcome (library stock 10 mM): inactive; censored for cell count
z-score [5]: 5.13 (active)
cell count [5]: 1630

CCCCC(C)(C)[C@H](O)/C=C/[C@H]1C=CC(=O)[C@@H]1CCCCCCC(=O)O
z-score: 0.218 (inactive)
cell count: 4930

CCCCC[C@@H](O)/C=C/[C@H]1[C@H](O)CC(=O)[C@@H]1C/C=C\CCCC(=O)O
z-score: -0.0831 (inactive)
cell count: 5100

CCCCCCCCCCCC(=O)O
z-score: 0.0111 (inactive)
cell count: 5210

CCCCCCCCCCCCCCP(=O)(O)O
z-score: 1.99 (active)
cell count: 4360

CCCCCCCCCCCCCCCCCCCCCCCCCCCCCCO
z-score: -1.19 (inactive)
cell count: 5750

O=C(O)CCn1nnc2ccccc21
z-score [1]: -0.598 (inactive)
z-score [2]: -0.676 (inactive)
z-score [3]: -0.406 (inactive)
z-score [4]: -0.311 (inactive)
cell count [1]: 7120
cell count [2]: 7440
cell count [3]: 7310
cell count [4]: 7490

Cn1cncc1[C@@](N)(c1ccc(Cl)cc1)c1ccc2c(c1)c(-c1cccc(Cl)c1)cc(=O)n2C
z-score [5]: 0.384 (inactive)
z-score [6]: 1.69 (inactive)
z-score [7]: 2.04 (active)
z-score [4]: 1.89 (inactive)
cell count [5]: 5540
cell count [6]: 3990
cell count [7]: 3590
cell count [4]: 3700

CCCCCCCC/C=C\CCCCCCCCCCCCCC(=O)N[C@@H](CO)[C@H](O)/C=C/CCCCCCCCCCCCC
z-score: 0.191 (inactive)
cell count: 5540

CCCCC[C@H]1/C=C/[C@@H]2[C@@H](C/C=C\CCCC(=O)O1)[C@@H](O)C[C@H]2O
z-score: -1.49 (inactive)
cell count: 5780

Cn1c2cc(S(C)=O)sc2c2cnn(Cc3cccc(N)c3)c(=O)c21 (stereo not given)
z-score [1]: 0.266 (inactive)
z-score [2]: 0.15 (inactive)
z-score [3]: -0.3 (inactive)
z-score [4]: -0.338 (inactive)
cell count [1]: 6150
cell count [2]: 6110
cell count [3]: 6540
cell count [4]: 6600

O=P(O)(O)O[C@H]1[C@@H](O)[C@H](O)[C@@H](OP(=O)(O)O)[C@H](OP(=O)(O)O)[C@H]1O
z-score: -0.14 (inactive)
cell count: 4340

COC(=O)NC(C)CNc1nccc(-c2cn(C(C)C)nc2-c2cc(Cl)cc(NS(C)(=O)=O)c2F)n1 (stereo not given)
z-score [1]: -0.459 (inactive)
z-score [2]: -0.411 (inactive)
z-score [3]: 0.775 (inactive)
z-score [4]: 4.21 (active)
cell count [1]: 6450
cell count [2]: 6190
cell count [3]: 4330
cell count [4]: 1620

CCN(C)C(=O)Oc1cccc(C(C)N(C)C)c1 (stereo not given)
z-score [5]: -0.403 (inactive)
z-score [6]: -0.339 (inactive)
z-score [7]: -0.314 (inactive)
z-score [4]: -0.639 (inactive)
cell count [5]: 6790
cell count [6]: 6310
cell count [7]: 6660
cell count [4]: 6230

CC(C)(C)n1nc(-c2ccc(Cl)cc2)c2c(N)ncnc21
z-score [5]: -0.14 (inactive)
z-score [6]: 0.32 (inactive)
z-score [7]: 0.695 (inactive)
z-score [4]: 1.68 (inactive)
cell count [5]: 5420
cell count [6]: 5110
cell count [7]: 5300
cell count [4]: 4150

Cc1ccc(-c2nn(C(C)(C)C)c3ncnc(N)c23)cc1
z-score [1]: 0.0479 (inactive)
z-score [2]: 0.621 (inactive)
z-score [3]: 1.98 (active)
z-score [4]: 5.9 (active)
cell count [1]: 6410
cell count [2]: 5940
cell count [3]: 6220
cell count [4]: 4640

CC(C)(C)n1nc(Cc2cccc3ccccc23)c2c(N)ncnc21
z-score: -0.348 (inactive)
cell count: 5760

COc1cc(Cc2cnc(N)nc2N)c2c(c1OC)OC(C1CC1)C=C2 (stereo not given)
z-score [5]: -0.274 (inactive)
z-score [6]: -0.19 (inactive)
z-score [7]: -0.518 (inactive)
z-score [4]: -0.337 (inactive)
cell count [5]: 5160
cell count [6]: 5070
cell count [7]: 5260
cell count [4]: 4960

CC(Sc1nc2ccccc2[nH]1)C(=O)NN=Cc1cc(Br)ccc1O (stereo not given)
z-score [1]: -1.02 (inactive)
z-score [2]: -0.707 (inactive)
z-score [3]: -0.734 (inactive)
z-score [4]: 3.92 (active)
cell count [1]: 7560
cell count [2]: 6830
cell count [3]: 7060
cell count [4]: 3080

CC(Sc1nc2ccccc2[nH]1)C(=O)N/N=C/c1cc(Br)ccc1O (stereo not given)
z-score: -0.336 (inactive)
cell count: 5170
